Screening data (PubChem BioAssay)
Dicer inh: inhibitors of Dicer pre-microRNA processing, primary screen, biochemical, cat-ELCCA, chemiluminescence. actives 6% (n = 47,000). z-score at 25 µM. cat-ELCCA pre-miR-21 Dicer processing; stronger effect = higher value. AID 1347074, 2019; in the data active = z-score above about 3, passing the limit was not always enough;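 note: plate controls were vehicle for no effect and no enzyme for full effect; higher signal means more uncleaved substrate so more Dicer inhibition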
* hit, by the source's call. The full list was thinned out, with hits kept by preference.

SMILES	Dicer inh
C#CCSc1nc(-c2ccccc2OC)nc(C)c1C(C)=O	0.99
COc1ccc(C2C(C(=O)OCC(C)C)=C(C)NC3=C2C(=O)CC(c2ccccc2)C3)c(OC)c1 (stereo not drawn)	1.1
CNC(=S)NNC(=O)c1ccccc1Cl	-0.28
CC(=O)Nc1nc(C)c(-c2csc(Nc3ccccn3)n2)s1	-0.82
COc1ccc(C(=O)CSc2n[nH]c(-c3ccco3)n2)cc1C	5.6*
O=C1c2ccccc2C(=O)N1Cc1cccnc1	-0.5
CN(C)CCCN1c2ccccc2CCc2ccc(Cl)cc21	25
CC(C)C(=O)Nc1nc(NC(=O)C(C)C)nc(-c2ccccc2C(F)(F)F)n1	3.2*
C=CCOc1ccc2[nH]c(C)c(C(=O)OCC)c2c1	-0.95
COc1ccc(N2C(=O)C3ON(c4ccccc4)C(c4cccs4)C3C2=O)cc1 (stereo not drawn)	2.1
CC(C)(C)OC(=O)/C(C#N)=C/c1ccc(Cl)cc1	1
CC1C/C(=N\Nc2cc(Cl)cc(Cl)c2)c2cc(Cl)ccc2S1 (stereo not drawn)	1.4
O=C(CSC1=NCCc2ccccc21)c1ccccc1Cl	-3.1
O=C(Nc1ccc2ccccc2n1)C1CCCCC1	5.1*
Cc1ccc(-c2nnc3c4ccccc4c(C)nn23)cc1S(=O)(=O)N1CCC(C)CC1	5.5*
Cc1cccc(C)c1OCC(O)Cn1c(C)[n+](C)c2ccccc21 (stereo not drawn)	-0.63
CC(C)c1c(O)nc(SCC(=O)N2CCc3ccccc32)n(-c2ccccc2)c1=O	-1.1
CC(C)(C)c1nc(SCC(=O)c2ccc([N+](=O)[O-])cc2)n[nH]1	0.61
N#CC(C#N)=NNc1ccccc1Oc1ccc(Cl)cc1Cl	3.9*
COCCCN1CN=C(NS(=O)(=O)c2ccc(C)cc2)NC1	-2.5
O=C(O)C1C2C=CC3(CN(Cc4ccccc4)C(=O)C13)O2 (stereo not drawn)	3.2*
C=CCC1C(=O)N(S(=O)(=O)c2ccc(Cl)cc2)N=C1CCC (stereo not drawn)	-6.2
CC(C)(C)c1ccc(CSc2nc(N)cc(=O)[nH]2)cc1	-0.07
CCN(CC)c1ccc(C(Nc2ccccn2)c2ccc3cccnc3c2O)cc1 (stereo not drawn)	2.8
CCCCc1n(CC(=O)c2ccccc2)c2ccccc2[n+]1C	0.12
SMILES	Dicer inh
CCOC(=O)C1=C(C)NC2=C(C(=O)CC(c3ccc(Cl)cc3)C2)C1c1ccc(N(C)C)cc1 (stereo not drawn)	1.7
CN=C(N)NCCC[C@H](N)C(=O)O	0.12
C#CCOC(=O)Nc1ccc(Cl)cc1	-0.88
CCCCNC(=O)N(C)c1nncnc1C(=O)NC	-0.1
Cc1cc(=O)[nH]n(-c2ccccc2)c1=O	2
CCc1n(CC)c2ccccc2[n+]1CC(O)COc1ccccc1OC (stereo not drawn)	0.58
CC1(C)Cc2ccccc2C2=C(C(=O)N3CCCC3)C(=O)C(=O)N21	-1.3
O=c1cc(CSC(=S)N2CCSCC2)c2ccccc2[nH]1	-0.65
O=C(NC1CCCCC1)C1COc2ccccc2O1 (stereo not drawn)	1.7
COc1ccc(Nc2n[nH]c3c2CCc2ccccc2-3)cc1	2.3
O=C(O)CSc1nc2c(c(C(F)(F)F)n1)CCc1ccccc1-2	1.8
Cn1nc(-c2ccccc2)cc1NC(=O)Nc1ccc(F)cc1	3.6*
CCOc1ccc(-c2cc(OC(=O)c3ccccc3)c3c(C)oc(C)c3c(=O)c2)cc1	0.48
C=CCC(C#Cc1ccccc1)N(C)C (stereo not drawn)	1.3
CC[n+]1c(/C=C/c2ccc(N(C)C)cc2)ccn1-c1ccccc1	3.3*
CSc1nc(NC(C)(C)C)nc(Oc2ccc(=O)[nH]n2)n1	0.16
O=c1c2c(-c3ccc(Cl)cc3)ccnc2[nH]n1-c1ccccc1	-0.32
O=c1cc(Nc2ccc(OC(F)(F)F)cc2)c2ccccc2o1	3.2*
O=C1CC(c2cccc(Cl)c2)Cc2nc3nc(C(F)(F)F)nn3cc21 (stereo not drawn)	3.8*
COc1ccc(-c2nnc(SCc3ccc(Cl)cc3)o2)cc1	0.75
O=C(Nc1ccc(-c2nc3ccccc3o2)c(O)c1)c1ccc([N+](=O)[O-])o1	0.35
N[C@@H](Cc1cc(I)c(Oc2ccc(O)c(I)c2)c(I)c1)C(=O)O	3.2*
CC1(C)NC(=O)N(CC(O)COc2ccc(N3C(=O)C4CC=CCC4C3=O)cc2)C1=O (stereo not drawn)	-0.57
COc1ccccc1C1CCN(S(=O)(=O)c2ccc(C)cc2)CC1	-0.71
COc1ccc(NC(=O)/C=C/c2ccc(Cl)cc2)cc1	-0.89
SMILES	Dicer inh
COc1ccc(O)c(-c2cc(C(F)(F)F)nc(-c3ccccc3)n2)c1	1.2
Nc1nc(-c2cccnc2)nn1C(=O)c1ccccc1Cl	-0.54
O=C1c2cccc3c(SCCO)ccc(c23)C(=O)N1CCc1ccccn1	0.97
Fc1ccc(NC(=S)Nc2ccc3cn[nH]c3c2)cc1	-1
O=C(NCc1ccc(S(=O)(=O)Nc2ccccc2Cl)s1)c1ccccc1	-0.52
CCC(C)NC(=O)c1cc2n(n1)C(C(F)(F)F)CC(c1ccc3c(c1)OCO3)N2 (stereo not drawn)	2.5
Cc1ccc(SCc2cc(=O)[nH]c(Nc3nc(C)c4cccc(C)c4n3)n2)cc1	1.8
CCc1nc(SCC(=O)c2ccc(Br)cc2)n[nH]1	-0.2
CC(C)(C)c1ccc(Oc2ccc(NC(=O)Nc3cc4ccccc4s3)cn2)cc1	-0.88
Cc1c(O)c2cc(Cl)cc(Cl)c2[nH]c1=O	1.6
Cc1ccc(-c2cccc(=O)o2)cc1	2.5
Clc1ccc(Nc2cc(-c3ccccc3)nc3ncnn23)cc1	-0.01
CSC1=N/C(=C\c2ccc(Cl)cc2)C(=O)N1N(C)C	-0.39
CCOC(=O)c1cc2c(C)n(-c3ccc(N(C)C)cc3)c(C)c2cc(C(=O)OCC)c1=O	-0.2
CCN(c1nc(C)cc(OC)n1)S(=O)(=O)c1ccc(C)cc1	2.1
Cc1ccc(-n2c(=O)[nH]c3c(sc4nc(C)cc(C)c43)c2=O)cc1	3.4*
C=CCc1ccc(OCc2ccc(C(=O)OC)o2)c(OC)c1	0.63
N=C(N)N1CCOCC1	-0.16
CS(=O)(=O)NNc1nccc(-c2cccnc2)n1	-0.08
CCN1C(=O)c2cccc3c(S(=O)(=O)Nc4nc5ccccc5s4)ccc1c23	-1.9
Cn1c(=O)c2c(nc(Cl)n2Cc2ccccc2Cl)n(C)c1=O	2.3
CCOC(=O)c1cc(=O)c2ccc(OCC(=O)Nc3ccccc3)cc2o1	2.3
CCOc1cccc(=O)c2c(C)n(-c3ccc(C)cc3)c(C)c12	1.3
Nc1nc(SCCCC(=O)NCCO)nc2sc3c(c12)CCCC3	5.5*
NC(Cc1c[nH]c2ccc(Br)cc12)C(=O)O (stereo not drawn)	-0.81
SMILES	Dicer inh
c1ccc(-c2cn(-c3ccccc3)nn2)cc1	-0.79
CC(=O)Oc1cccc(N2C(=O)C3CC=C(C)CC3C2=O)c1 (stereo not drawn)	-2.3
O=C(Nc1ccc2ccccc2n1)c1cccs1	-0.6
CCN(CC)CCn1c(NCc2cc(OC)ccc2OC)nc2ccccc21	2.5
CC1(C)CC(=O)C2=C(C1)c1c(ccc3ccccc13)NC2c1ccc(O)c(O)c1 (stereo not drawn)	13*
COC(=O)c1ccccc1N1C(=O)C2C3c4ccccc4C(c4ccccc43)C2C1=O (stereo not drawn)	4.2*
Cc1cccc(Oc2coc3cc(OC(=O)c4ccncc4)ccc3c2=O)c1	28*
